# Source: PubChem BioAssay (several laboratories)
# HIF-2a block: blocks HIF-2a reporter activity; actives 0.72% (n = 360,000); AID 624352; 786-0 RCC cells HIF-2a reporter, luciferase luminescence, overnight; inhibition, % at 18.8 µM;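 active = inhibition of the luminescence signal of 40% or more relative to plate controls, in a single-dose primary screen at 18.75 µM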
# PAX8 inh HTS: lowers PAX8-driven luciferase in RMG-I cells. RMG-I TPO-luciferase reporter, SteadyGlo, 24 h. inhibition, % at 12.6 µM. actives 1.2% (n = 360,000). AID 652154;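 active = mean replicate inhibition at least 60% with every replicate also reaching 60%; inconclusive = only one of the two criteria is met; inactive = mean below 60% and not all replicates reaching 60%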;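 note: luciferase light reporting Pax8 driven TPO promoter activity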
# LMP1 NFkB inh: reduces LMP1-driven NF-kappaB luciferase signal; LMP1-induced NF-kappaB luciferase reporter cells, luminescence; inhibition, % at 12.5 µM; actives 0.69% (n = 350,000); in the data active = inhibition above about 41%; inconclusive = no clear call, values can overlap the other calls
# MITF TRPM1 inh: reduces MITF-dependent TRPM1 promoter luciferase signal; SK-MEL-5 TRPM1 promoter luciferase, 24 h; inhibition, % at 12.5 µM; actives 0.83% (n = 330,000); AID 488899;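 active = mean inhibition across replicates of 60% or more, whatever share of single replicates reaches that level; inconclusive = some that reach 60%, reason not given; inactive = mean inhibition across replicates below 60%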
# Peg3 prom inh-1: inhibitors of Peg3 promoter; actives 1.7% (n = 360,000); inhibition, % at 20 µM; HeLa PEG-Prom luciferase reporter, luminescence, overnight;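 active = inhibition of at least 50% at 20 µM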
# Shn3 inh set2: inhibitors of Schnurri-3 3'UTR reporter in osteoblasts. Clone20 osteoblast Shn3 3'UTR firefly luciferase, 24 h. inhibition, % at 12.5 µM. actives 0.52% (n = 360,000);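 active = mean inhibition of at least 75% with every replicate also reaching 75%; inconclusive = mean inhibition at least 75% but some replicate below; inactive = mean inhibition below 75%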
# Peg3 prom inh-2: Peg3 promoter inhibition confirmation; AID 602417; actives 84% (n = 1,300); HeLa PEG-Prom luciferase reporter, luminescence, overnight; inhibition, % at 20 µM; shares compounds with Peg3 prom inh-1;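 active = at 20 µM dose, 40% or more inhibition averaged across four replicates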
# Mdm2-MdmX confirm: confirmation of inhibitors of human Mdm2/MdmX interaction, set 2; inhibition, % at 8 µM; SaOS-2 split-luciferase Mdm2/MdmX complementation, luminescence; actives 99% (n = 740); shares compounds with HIF-2a block; AID 504601;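 active = mean inhibition of the luminescence signal across two replicates at or above 26 percent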
# Target sequence (O15151 whole entry, looked up): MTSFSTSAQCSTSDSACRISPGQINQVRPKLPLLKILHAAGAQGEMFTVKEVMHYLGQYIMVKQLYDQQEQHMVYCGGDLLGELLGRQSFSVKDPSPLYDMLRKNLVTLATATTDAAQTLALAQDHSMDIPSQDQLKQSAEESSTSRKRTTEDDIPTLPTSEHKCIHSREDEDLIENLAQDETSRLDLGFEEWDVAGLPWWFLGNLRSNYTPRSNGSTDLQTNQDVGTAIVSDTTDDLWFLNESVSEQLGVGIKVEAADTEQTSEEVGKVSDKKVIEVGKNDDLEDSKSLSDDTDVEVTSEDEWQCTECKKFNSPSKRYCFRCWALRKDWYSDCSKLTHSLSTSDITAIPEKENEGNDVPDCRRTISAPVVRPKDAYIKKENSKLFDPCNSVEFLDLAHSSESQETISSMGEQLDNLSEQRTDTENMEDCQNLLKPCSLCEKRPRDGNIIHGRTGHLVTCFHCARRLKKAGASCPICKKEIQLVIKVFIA
# Target sequence (Q00987 whole entry, looked up): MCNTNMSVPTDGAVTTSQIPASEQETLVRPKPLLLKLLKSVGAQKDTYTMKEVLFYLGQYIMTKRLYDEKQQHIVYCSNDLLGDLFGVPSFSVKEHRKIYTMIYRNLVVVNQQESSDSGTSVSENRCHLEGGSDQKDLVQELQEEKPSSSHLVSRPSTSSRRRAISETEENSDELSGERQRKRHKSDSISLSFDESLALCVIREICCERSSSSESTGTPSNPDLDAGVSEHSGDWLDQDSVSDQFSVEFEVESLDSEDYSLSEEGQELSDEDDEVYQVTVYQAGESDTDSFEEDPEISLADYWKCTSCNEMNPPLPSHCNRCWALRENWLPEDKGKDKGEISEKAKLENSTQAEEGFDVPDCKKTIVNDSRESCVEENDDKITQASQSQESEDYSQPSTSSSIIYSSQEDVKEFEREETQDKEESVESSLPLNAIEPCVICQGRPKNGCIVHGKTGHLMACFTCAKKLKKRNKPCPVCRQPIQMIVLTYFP
# HIF-2a conf: confirmation of HIF-2a inhibitors; AID 651580; 786-0 RCC cells, HIF-2a luciferase reporter luminescence, overnight; inhibition, % at 18.8 µM; shares compounds with HIF-2a block; actives 56% (n = 1,800);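 active = mean inhibition across four replicates of at least 40 percent at the single tested concentration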
# HIF-1a counter: counter-screen for HIF-2a inhibitors: HIF-1a inhibition in MiaPaCa-2 cells; shares compounds with HIF-2a block; MiaPaCa-2 HIF-1a luciferase reporter, desferoxamine, overnight; inhibition, % at 18.8 µM; actives 72% (n = 1,800); AID 651589;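 active = mean inhibition of the reporter signal across four replicates at the single tested dose of 50% or more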
# Numbers stand for hits; – = inactive; ? = inconclusive; · = not tested or not shown. Hits are enriched below; roughly 2.8% of the tested compounds scored in any of these assays.
SMILES,HIF-2a block,PAX8 inh HTS,LMP1 NFkB inh,MITF TRPM1 inh,Peg3 prom inh-1,Shn3 inh set2,Peg3 prom inh-2,HIF-2a conf,HIF-1a counter,others
CCCCN=C[C@]12CCC(O)CC1(O)CCC1[C@@H]2CC[C@]2(C)[C@H](C3C=CC(=O)O3)CCC12O (some centres not stated),55,107,–,78,107,–,·,–,104,Mdm2-MdmX confirm=82
COc1ccc(C#Cc2ccc([C@@H]3[C@H]4CN(C(=O)Cc5ccccc5)CCCCN4[C@H]3CO)cc2)cc1,·,–,·,·,·,·,·,·,·,
COc1cccc2c1C(=O)c1c(O)c3c(c(O)c1C2=O)CC(O)(C(C)=NO)CC3OC1CC(N)C(O)C(C)O1 (configuration not stated),–,–,42,70,99,–,99,·,·,
CCOC(=O)[C@]12Cc3cc(Cl)ccc3[C@H]1N(CC(=O)OC)C(=O)c1ccccc12,81,·,·,·,·,·,·,94,104,
CC(C)C(NC(=O)C(C(C)C)N(C)C)C(=O)N(C)C(C(=O)N1CCCC1C(=O)N1CCCC1C(=O)NCc1ccccc1)C(C)C (configuration not stated),–,76,–,65,–,–,·,·,·,
CCN(CC)C(=O)c1ccc(NC(=O)CCCSc2ccccc2)cc1,–,–,–,–,–,–,·,·,·,
COC(=O)[C@@H]1[C@@H](CO)[C@@H]2Cn3c(ccc(C4=CCCCC4)c3=O)[C@H]1N2Cc1cccnc1,·,–,·,·,·,·,·,·,·,
CCCNC(=O)N1[C@@H]2c3ccc(-c4ccccc4OC)c(=O)n3C[C@H]1[C@H](CO)[C@H]2C(=O)OC,·,–,·,·,·,·,·,·,·,
CCOC(=O)[C@]12Cc3cc(Cl)ccc3[C@H]1N(C)C(=O)c1ccccc12,–,–,·,·,·,·,·,·,·,
CCCNC(=O)N1[C@@H]2Cn3c(ccc(-c4ccccc4OC)c3=O)[C@H]1[C@@H](C(=O)O)[C@@H]2CO,·,–,·,·,·,·,·,·,·,
Cc1nc2cc(-c3ccc(Cl)cc3)nn2c(C)c1CCC(=O)N1CCC2(CC1)OCCO2,81,–,–,?,–,–,·,89,68,
CCOC(=O)[C@]12Cc3cc(OC)ccc3[C@H]1N(C(C)C)C(=O)c1cc(OC)ccc12,52,–,·,·,·,·,·,90,96,
O=C(Cc1ccccn1)N1CCCCN2[C@H](CO)[C@@H](c3ccc(-c4ccc(F)cc4)cc3)[C@@H]2C1,·,–,·,·,·,·,·,·,·,
Cc1ccc(N2C(=O)NC(=O)/C(=C/c3ccoc3)C2=O)cc1,–,–,–,–,–,–,·,·,·,
COC(=O)[C@@H]1[C@@H](C(=O)OC)C2(c3ccccc3-c3ccccc32)N(c2ccc(Cl)cc2)N1C#N,94,·,–,93,107,–,·,92,106,
CC1=CC(O)C(O)C2(C)C1CC1OC(=O)C(O)C3C(C)C(O)C4(O)OCC13C42 (configuration not stated),–,·,–,–,68,–,45,·,·,
COC(=O)[C@H]1[C@H](CO)[C@H]2Cn3c(ccc(-c4cccc(C(=O)N(C)C)c4)c3=O)[C@@H]1N2C(=O)NC(C)C,·,–,·,·,·,·,·,·,·,
COC(=O)[C@@H]1[C@@H](CO)[C@@H]2Cn3c(ccc(-c4cccc(F)c4)c3=O)[C@H]1N2Cc1cccnc1,·,–,·,·,·,·,·,·,·,
COc1ccc(-c2ccc([C@@H]3[C@@H](CO)N4CCCCN(C(=O)Cc5ccncc5)C[C@@H]34)cc2)cc1,·,–,·,·,·,·,·,·,·,
c1ccc(-c2cc(-c3ccccc3)[n+](-c3ccccc3)c(-c3ccccc3)c2)cc1,–,96,–,92,111,–,87,·,·,Mdm2-MdmX confirm=102
Cc1ccc(N2C(=O)NC(=O)/C(=C/C=C/c3ccco3)C2=O)cc1,64,–,–,73,86,–,–,·,·,
CC12CCC3C(CCC4(O)CC(O)CCC34C=NO)C1(O)CCC2C1=COC(=O)C1 (configuration not stated),74,109,62,69,97,–,·,–,102,
COc1ccc(CNCCc2c(C)[nH]c3ccc(OC(F)(F)F)cc23)c(OC)c1,–,–,–,92,99,90,99,·,·,
CC1OC(OC2C=C3CCC4C(CCC5(C)C(c6ccc(=O)oc6)CCC45O)C3(C)CC2)C(O)C(OC2OC(CO)C(O)C(O)C2O)C1O (configuration not stated),70,106,89,72,98,–,·,–,105,
COC(=O)[C@@H]1[C@@H](CO)[C@@H]2Cn3c(ccc(-c4ccccc4F)c3=O)[C@H]1N2C(C)=O,·,–,·,·,·,·,·,·,·,
SMILES,HIF-2a block,PAX8 inh HTS,LMP1 NFkB inh,MITF TRPM1 inh,Peg3 prom inh-1,Shn3 inh set2,Peg3 prom inh-2,HIF-2a conf,HIF-1a counter,others
O=C1NC2C(O)C(O)C(O)C(O)C2c2cc3c(c(O)c21)OCO3 (configuration not stated),66,105,92,72,99,87,·,70,105,
CCCCCN1C(=O)c2cc(OC)ccc2[C@@]2(C(=O)OCC)Cc3cc(Cl)ccc3[C@@H]12,80,–,·,·,·,·,·,97,105,
O=Cc1cn(Cc2ccc(F)cc2)c2ccccc12,–,–,–,–,78,–,69,·,·,
O=C1NC2C(=CC(O)C(O)C2O)c2cc3c(c(O)c21)OCO3 (configuration not stated),85,·,95,88,100,96,98,84,106,
CN1CCc2cc3c(c4c2C1Cc1ccccc1-4)OCO3 (configuration not stated),–,–,–,–,71,–,–,·,·,
CCOC(=O)[C@]12Cc3cc(Cl)ccc3[C@H]1N(C(C)C)C(=O)c1ccccc12,90,86,·,·,·,·,·,95,104,
O=C(CSC1c2ccccc2-c2ccccc21)N/N=C/c1ccc(C(=O)O)cc1,–,–,–,–,–,–,·,·,·,
O=C(Cc1cccnc1)N1CCCCN2[C@H](CO)[C@H](c3ccc(C#CC4CC4)cc3)[C@H]2C1,·,–,·,·,·,·,·,·,·,
CCCN1[C@@H]2c3ccc(-c4cccc(C(=O)N(C)C)c4)c(=O)n3C[C@H]1[C@H](CO)[C@H]2C(=O)OC,·,–,·,·,·,·,·,·,·,
CC1=CC(O)C(O)C2(C)C1CC1OC(=O)CC3C(C)C(O)C(=O)C2C13CO (configuration not stated),46,·,–,–,91,–,–,–,–,
CCOC(=O)[C@]12Cc3cc(Cl)ccc3[C@H]1N(C1CCCCC1)C(=O)c1ccccc12,85,·,·,·,·,·,·,97,105,
CCOC(=O)[C@]12Cc3cc(Cl)ccc3[C@H]1N(Cc1ccccc1)C(=O)c1cc(OC)ccc12,–,–,·,·,·,·,·,·,·,
O=Cc1cn(Cc2ccccc2[N+](=O)[O-])c2ccccc12,–,–,–,–,–,–,·,·,·,
